Data taken from publication PMC7862700, “An all-to-all approach to the identification of sequence-specific readers for epigenetic DNA modifications on cytosine”.

Columns and labels:
Test in all cases: DAPPL (digital affinity profiling via proximity ligation, sequencing); 10 mM Tris-HCl pH 7.5, 50 mM NaCl, 1 mM DTT, 4% glycerol, room temperature, 30 min; GST-TFs on glutathione beads, 16-mer random dsDNA library, 0.1% formaldehyde crosslink after washing; high values mean tight binding
FLI1 = biological target: T1, FLI1 (Homo sapiens, UniProt Q01543 1-452); settings: protein: recombinant; tags: N-terminal GST; dsDNA, one strand shown
T1 sequence: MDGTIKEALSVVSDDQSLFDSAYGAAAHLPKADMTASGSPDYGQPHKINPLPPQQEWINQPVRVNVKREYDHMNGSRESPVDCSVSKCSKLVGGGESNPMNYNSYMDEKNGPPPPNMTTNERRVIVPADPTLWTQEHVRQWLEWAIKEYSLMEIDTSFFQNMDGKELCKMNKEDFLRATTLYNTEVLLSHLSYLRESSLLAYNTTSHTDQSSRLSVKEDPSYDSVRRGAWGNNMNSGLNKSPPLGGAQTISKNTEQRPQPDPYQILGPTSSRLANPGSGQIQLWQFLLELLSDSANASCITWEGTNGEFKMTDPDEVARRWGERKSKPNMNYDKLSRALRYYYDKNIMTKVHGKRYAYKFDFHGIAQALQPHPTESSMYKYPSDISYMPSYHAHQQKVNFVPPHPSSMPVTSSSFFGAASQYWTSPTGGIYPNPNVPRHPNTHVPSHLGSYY
How it was run: (§1)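 The binding signal reported is, for every hexamer, its read frequency for a factor over its read frequency for the tag-only sample. Reads came from pools of yeast-expressed, GST-fused human transcription factors on glutathione beads, barcoded with DNA and mixed with that sample, which were incubated with 200 nmole of a random double-stranded 16-mer DNA library in Tris/NaCl/DTT/glycerol buffer at room temperature for 30 min. After washing, the pools were crosslinked with 0.1% formaldehyde, proximity-ligated with BsaI/T4 ligase for 1 h at 37 °C, PCR-amplified and sequenced on an Illumina NextSeq500.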

ELK1 = biological target: T2, ELK1 (Homo sapiens, UniProt P19419 1-428); settings: protein: recombinant; tags: N-terminal GST; dsDNA, one strand shown
T2 sequence: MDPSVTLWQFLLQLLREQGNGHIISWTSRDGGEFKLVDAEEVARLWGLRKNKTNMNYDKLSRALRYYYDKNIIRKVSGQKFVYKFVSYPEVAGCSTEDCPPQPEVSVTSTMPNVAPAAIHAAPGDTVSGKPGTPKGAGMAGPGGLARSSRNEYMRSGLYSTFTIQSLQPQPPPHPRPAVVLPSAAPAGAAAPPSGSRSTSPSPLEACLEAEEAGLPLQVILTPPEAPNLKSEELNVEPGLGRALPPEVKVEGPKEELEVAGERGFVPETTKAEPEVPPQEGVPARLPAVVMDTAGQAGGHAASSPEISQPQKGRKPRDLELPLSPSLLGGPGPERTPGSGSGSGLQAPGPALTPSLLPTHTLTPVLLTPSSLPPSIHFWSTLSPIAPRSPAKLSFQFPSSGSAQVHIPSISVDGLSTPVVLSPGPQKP
How it was run: as §1

GABPA = biological target: T3, GABPA (Homo sapiens, UniProt Q06546 1-454); settings: protein: recombinant; tags: N-terminal GST; dsDNA, one strand shown
T3 sequence: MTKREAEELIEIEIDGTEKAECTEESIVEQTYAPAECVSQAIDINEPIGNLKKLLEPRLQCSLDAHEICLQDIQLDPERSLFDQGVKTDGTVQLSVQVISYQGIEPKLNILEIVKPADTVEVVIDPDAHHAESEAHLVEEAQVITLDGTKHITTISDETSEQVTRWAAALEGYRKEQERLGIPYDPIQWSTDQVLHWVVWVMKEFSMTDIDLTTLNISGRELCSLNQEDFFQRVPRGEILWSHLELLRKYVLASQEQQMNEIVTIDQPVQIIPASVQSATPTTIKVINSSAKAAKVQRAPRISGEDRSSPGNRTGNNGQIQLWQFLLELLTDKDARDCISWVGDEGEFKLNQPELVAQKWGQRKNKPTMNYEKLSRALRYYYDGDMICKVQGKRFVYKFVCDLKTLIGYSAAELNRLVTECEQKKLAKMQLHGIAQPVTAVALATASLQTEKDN
How it was run: as §1

ERG = biological target: T4, ERG (Homo sapiens, UniProt P11308 1-479); settings: protein: recombinant; tags: N-terminal GST; dsDNA, one strand shown
T4 sequence: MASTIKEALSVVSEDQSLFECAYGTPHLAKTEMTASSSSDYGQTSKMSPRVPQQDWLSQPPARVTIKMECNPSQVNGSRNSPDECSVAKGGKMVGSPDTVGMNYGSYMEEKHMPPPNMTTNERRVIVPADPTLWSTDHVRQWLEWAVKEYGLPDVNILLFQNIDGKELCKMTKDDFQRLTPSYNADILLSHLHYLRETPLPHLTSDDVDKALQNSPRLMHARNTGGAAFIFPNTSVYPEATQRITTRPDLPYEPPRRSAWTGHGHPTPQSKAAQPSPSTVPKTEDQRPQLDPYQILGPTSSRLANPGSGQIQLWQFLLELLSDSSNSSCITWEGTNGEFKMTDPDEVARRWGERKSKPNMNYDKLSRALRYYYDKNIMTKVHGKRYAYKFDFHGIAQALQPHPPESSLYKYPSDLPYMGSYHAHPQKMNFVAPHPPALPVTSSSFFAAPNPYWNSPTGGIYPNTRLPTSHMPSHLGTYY
How it was run: as §1

ELF1 = ELF1 (Homo sapiens, UniProt P32519 1-619); settings: protein: recombinant; tags: N-terminal GST; dsDNA, one strand shown
How it was run: as §1

EHF = biological target: T5, EHF (Homo sapiens, UniProt Q9NZC4 1-300); settings: protein: recombinant; tags: N-terminal GST; dsDNA, one strand shown
T5 sequence: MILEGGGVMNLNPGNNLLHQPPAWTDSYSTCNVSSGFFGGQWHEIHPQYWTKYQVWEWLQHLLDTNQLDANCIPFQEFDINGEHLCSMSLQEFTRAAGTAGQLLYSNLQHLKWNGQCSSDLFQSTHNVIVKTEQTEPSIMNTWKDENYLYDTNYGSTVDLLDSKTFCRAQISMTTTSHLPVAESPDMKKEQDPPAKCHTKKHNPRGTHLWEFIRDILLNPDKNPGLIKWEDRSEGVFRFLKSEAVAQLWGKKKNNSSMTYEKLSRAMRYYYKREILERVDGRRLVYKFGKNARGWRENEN
How it was run: as §1

SPI1 = SPI1 (Homo sapiens, UniProt P17947 1-270); settings: protein: recombinant; tags: N-terminal GST; dsDNA, one strand shown
How it was run: as §1

SPIB = SPIB (Homo sapiens, UniProt Q01892 1-262); settings: protein: recombinant; tags: N-terminal GST; dsDNA, one strand shown
How it was run: as §1

ELK3 = biological target: T6, ELK3 (Homo sapiens, UniProt P41970 1-407); settings: protein: recombinant; tags: N-terminal GST; dsDNA, one strand shown
T6 sequence: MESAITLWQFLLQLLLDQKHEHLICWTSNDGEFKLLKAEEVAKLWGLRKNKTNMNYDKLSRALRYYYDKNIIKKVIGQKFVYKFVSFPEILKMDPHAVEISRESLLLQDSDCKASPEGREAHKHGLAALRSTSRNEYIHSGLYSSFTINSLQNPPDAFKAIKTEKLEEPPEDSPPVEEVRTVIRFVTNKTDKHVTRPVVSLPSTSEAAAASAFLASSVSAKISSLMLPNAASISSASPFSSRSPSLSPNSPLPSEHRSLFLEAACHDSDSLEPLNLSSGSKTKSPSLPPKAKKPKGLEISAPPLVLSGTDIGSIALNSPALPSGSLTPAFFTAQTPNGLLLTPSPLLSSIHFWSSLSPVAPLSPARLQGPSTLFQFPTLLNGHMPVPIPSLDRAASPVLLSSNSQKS
How it was run: as §1

ETV5 = ETV5 (Homo sapiens, UniProt P41161 1-510); settings: protein: recombinant; tags: N-terminal GST; dsDNA, one strand shown
How it was run: as §1

HSF1 = HSF1 (Homo sapiens, UniProt Q00613 1-529); settings: protein: recombinant; tags: N-terminal GST; chain copies: 3; dsDNA, one strand shown
How it was run: as §1

SPIC = biological target: T7, SPIC (Homo sapiens, UniProt Q8N5J4 1-248); settings: protein: recombinant; tags: N-terminal GST; dsDNA, one strand shown
T7 sequence: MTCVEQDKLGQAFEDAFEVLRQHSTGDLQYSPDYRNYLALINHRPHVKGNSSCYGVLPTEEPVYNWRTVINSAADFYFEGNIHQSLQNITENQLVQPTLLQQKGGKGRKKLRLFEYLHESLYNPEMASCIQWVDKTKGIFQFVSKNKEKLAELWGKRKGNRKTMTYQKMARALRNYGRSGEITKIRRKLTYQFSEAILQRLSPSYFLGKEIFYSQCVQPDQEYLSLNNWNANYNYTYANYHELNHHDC
How it was run: as §1

ELF4 = ELF4 (Homo sapiens, UniProt Q99607 1-663); settings: protein: recombinant; tags: N-terminal GST; dsDNA, one strand shown
How it was run: as §1

ELK4 = biological target: T8, ELK4 (Homo sapiens, UniProt P28324-2 1-405); settings: protein: recombinant; tags: N-terminal GST; dsDNA, one strand shown
T8 sequence: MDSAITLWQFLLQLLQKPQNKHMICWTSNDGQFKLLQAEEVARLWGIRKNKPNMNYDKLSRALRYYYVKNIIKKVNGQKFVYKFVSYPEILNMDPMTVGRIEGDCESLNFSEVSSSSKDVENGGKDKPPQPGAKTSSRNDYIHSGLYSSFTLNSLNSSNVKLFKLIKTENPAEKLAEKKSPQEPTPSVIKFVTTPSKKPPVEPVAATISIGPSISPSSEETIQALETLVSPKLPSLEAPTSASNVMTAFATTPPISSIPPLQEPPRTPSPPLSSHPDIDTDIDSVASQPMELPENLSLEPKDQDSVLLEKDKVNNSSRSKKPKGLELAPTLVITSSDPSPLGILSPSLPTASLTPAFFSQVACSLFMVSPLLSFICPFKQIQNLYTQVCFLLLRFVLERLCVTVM
How it was run: as §1

ETV2 = biological target: T9, ETV2 (Homo sapiens, UniProt O00321 1-342); settings: protein: recombinant; tags: N-terminal GST; dsDNA, one strand shown
T9 sequence: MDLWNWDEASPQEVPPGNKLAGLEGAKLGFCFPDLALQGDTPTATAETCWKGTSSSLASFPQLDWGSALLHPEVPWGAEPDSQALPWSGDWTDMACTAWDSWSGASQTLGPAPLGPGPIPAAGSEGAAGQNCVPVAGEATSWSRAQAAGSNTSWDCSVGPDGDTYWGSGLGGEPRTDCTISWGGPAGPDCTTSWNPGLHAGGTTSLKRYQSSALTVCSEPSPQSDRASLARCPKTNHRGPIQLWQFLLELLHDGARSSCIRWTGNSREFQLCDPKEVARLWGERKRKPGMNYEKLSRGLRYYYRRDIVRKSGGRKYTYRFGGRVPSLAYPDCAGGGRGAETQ
How it was run: as §1

ELF3 = biological target: T10, ELF3 (Homo sapiens, UniProt P78545 1-371); settings: protein: recombinant; tags: N-terminal GST; dsDNA, one strand shown
T10 sequence: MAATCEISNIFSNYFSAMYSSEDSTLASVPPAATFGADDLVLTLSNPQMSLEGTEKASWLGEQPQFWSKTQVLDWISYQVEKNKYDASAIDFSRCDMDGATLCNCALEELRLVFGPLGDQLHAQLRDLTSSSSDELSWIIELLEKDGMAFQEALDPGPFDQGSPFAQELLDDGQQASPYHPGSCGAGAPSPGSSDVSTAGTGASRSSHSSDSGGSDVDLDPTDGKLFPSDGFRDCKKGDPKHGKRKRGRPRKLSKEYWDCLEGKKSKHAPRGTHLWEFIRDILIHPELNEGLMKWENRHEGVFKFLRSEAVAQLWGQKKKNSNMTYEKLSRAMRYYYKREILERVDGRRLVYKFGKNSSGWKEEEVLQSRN
How it was run: as §1

ETV1 = ETV1 (Homo sapiens, UniProt P50549 1-477); settings: protein: recombinant; tags: N-terminal GST; dsDNA, one strand shown
How it was run: as §1

SPIB, sequence (Q01892 whole entry): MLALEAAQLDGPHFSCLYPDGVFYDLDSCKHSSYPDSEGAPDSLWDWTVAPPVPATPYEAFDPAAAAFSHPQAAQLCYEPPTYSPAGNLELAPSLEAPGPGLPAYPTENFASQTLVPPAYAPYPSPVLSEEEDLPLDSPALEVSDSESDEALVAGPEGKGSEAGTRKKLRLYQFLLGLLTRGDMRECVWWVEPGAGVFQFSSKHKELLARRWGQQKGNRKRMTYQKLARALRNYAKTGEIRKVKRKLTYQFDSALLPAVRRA
ETV5, sequence (P41161 whole entry): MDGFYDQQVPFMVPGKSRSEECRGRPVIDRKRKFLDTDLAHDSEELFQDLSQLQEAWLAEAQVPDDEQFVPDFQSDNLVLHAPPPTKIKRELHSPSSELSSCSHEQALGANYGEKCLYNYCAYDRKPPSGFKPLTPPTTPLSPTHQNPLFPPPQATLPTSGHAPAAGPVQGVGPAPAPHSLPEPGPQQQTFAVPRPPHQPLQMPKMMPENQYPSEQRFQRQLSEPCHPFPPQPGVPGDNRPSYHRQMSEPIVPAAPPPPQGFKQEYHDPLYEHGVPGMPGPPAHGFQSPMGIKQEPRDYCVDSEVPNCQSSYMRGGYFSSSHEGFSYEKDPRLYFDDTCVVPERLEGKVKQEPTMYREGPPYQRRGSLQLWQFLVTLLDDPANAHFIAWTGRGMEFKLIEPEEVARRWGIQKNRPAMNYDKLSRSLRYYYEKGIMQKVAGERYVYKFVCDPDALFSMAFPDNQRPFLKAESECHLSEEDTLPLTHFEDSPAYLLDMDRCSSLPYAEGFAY
ELF1, sequence (P32519 whole entry): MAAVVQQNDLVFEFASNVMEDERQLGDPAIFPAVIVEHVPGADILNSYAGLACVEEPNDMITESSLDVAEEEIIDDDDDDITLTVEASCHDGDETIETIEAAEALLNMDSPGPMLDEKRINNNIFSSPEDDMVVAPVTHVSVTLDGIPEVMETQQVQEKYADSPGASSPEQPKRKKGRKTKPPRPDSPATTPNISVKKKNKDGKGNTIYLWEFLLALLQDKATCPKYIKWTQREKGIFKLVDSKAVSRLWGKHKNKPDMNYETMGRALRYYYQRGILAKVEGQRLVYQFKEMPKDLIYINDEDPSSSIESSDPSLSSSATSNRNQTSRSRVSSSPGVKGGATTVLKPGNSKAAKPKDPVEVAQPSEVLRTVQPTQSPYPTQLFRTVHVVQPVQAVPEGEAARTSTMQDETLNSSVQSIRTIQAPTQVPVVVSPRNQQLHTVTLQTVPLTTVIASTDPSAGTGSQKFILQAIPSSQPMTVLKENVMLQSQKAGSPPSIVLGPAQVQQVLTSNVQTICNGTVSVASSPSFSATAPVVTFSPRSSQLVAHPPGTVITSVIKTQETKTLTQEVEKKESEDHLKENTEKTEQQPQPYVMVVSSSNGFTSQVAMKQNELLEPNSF
ELF4, sequence (Q99607 whole entry): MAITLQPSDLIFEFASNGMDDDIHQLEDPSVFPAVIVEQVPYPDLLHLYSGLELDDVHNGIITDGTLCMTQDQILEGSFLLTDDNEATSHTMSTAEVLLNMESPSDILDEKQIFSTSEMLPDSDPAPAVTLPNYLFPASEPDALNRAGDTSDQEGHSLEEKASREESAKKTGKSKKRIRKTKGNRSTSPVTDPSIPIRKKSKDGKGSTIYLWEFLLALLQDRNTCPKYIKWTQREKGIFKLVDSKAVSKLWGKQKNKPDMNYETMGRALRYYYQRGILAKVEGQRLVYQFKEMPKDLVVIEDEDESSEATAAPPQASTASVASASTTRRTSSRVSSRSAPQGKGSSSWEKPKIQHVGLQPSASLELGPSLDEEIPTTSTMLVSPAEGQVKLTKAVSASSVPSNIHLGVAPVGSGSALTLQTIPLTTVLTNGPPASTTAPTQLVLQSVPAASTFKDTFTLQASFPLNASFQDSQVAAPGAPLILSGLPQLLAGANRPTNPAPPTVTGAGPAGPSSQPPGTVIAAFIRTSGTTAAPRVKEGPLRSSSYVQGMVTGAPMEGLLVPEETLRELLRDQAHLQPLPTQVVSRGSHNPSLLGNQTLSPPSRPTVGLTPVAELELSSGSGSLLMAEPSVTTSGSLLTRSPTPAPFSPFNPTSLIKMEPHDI
ETV1, sequence (P50549 whole entry): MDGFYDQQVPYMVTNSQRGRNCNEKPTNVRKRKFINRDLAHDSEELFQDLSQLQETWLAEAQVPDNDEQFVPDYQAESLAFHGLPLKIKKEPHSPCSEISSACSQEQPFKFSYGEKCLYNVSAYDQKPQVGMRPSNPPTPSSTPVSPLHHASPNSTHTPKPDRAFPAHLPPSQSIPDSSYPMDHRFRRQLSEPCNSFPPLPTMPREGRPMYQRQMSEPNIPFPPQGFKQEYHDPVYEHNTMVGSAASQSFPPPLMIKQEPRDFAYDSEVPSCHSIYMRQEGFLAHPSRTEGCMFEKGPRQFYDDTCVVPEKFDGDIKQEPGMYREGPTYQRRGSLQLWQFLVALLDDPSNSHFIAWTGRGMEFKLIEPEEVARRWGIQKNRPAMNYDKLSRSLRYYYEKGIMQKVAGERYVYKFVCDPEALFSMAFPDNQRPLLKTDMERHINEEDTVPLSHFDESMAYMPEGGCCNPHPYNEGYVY
HSF1, sequence (Q00613 whole entry): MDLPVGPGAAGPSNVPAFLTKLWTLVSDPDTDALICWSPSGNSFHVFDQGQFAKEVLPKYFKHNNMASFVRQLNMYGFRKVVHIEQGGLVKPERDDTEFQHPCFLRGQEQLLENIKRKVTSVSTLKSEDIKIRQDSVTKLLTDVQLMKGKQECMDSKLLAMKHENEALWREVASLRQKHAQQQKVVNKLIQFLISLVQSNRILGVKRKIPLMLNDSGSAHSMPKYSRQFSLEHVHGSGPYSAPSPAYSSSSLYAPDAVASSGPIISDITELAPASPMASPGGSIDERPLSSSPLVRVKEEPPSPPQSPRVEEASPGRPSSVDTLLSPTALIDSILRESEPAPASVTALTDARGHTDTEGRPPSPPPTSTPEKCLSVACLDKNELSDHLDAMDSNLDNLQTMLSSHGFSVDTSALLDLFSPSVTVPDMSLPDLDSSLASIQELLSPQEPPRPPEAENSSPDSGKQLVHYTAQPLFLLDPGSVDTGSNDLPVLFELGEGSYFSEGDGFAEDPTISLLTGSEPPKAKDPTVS

Sequence: TGCGTT
- binding signal (FLI1): 1.04 fold enrichment (6-mer frequency, TF over GST control)
- binding signal (ELK1): 1.09 fold enrichment (6-mer frequency, TF over GST control)
- binding signal (GABPA): 1.17 fold enrichment (6-mer frequency, TF over GST control)
- binding signal (ERG): 1.12 fold enrichment (6-mer frequency, TF over GST control)
- binding signal (ELF1): 1.12 fold enrichment (6-mer frequency, TF over GST control)
- binding signal (EHF): 1.08 fold enrichment (6-mer frequency, TF over GST control)
- binding signal (SPI1): 1.1 fold enrichment (6-mer frequency, TF over GST control)
- binding signal (SPIB): 1.11 fold enrichment (6-mer frequency, TF over GST control)
- binding signal (ELK3): 1.13 fold enrichment (6-mer frequency, TF over GST control)
- binding signal (ETV5): 1.07 fold enrichment (6-mer frequency, TF over GST control)
- binding signal (HSF1): 1 fold enrichment (6-mer frequency, TF over GST control)
- binding signal (SPIC): 1.13 fold enrichment (6-mer frequency, TF over GST control)
- binding signal (ELF4): 1.05 fold enrichment (6-mer frequency, TF over GST control)
- binding signal (ELK4): 1.19 fold enrichment (6-mer frequency, TF over GST control)
- binding signal (ETV2): 1.16 fold enrichment (6-mer frequency, TF over GST control)
- binding signal (ELF3): 1.25 fold enrichment (6-mer frequency, TF over GST control)
- binding signal (ETV1): 1.02 fold enrichment (6-mer frequency, TF over GST control)
